Rows were chosen to be rich in hits. Some 19% of all compounds tested hit in one or more screens of this group.
CHX counter: counter-screen for Shiga toxin inhibitors: cycloheximide protein synthesis inhibition. cell reporter, cycloheximide protein synthesis inhibition counterscreen. max response, %. 12% of 300,000 active; in the data active = max response mostly above about 13%, no sharp cut-off; inactive = mostly below about 14%; note: read at 38.3 µM for the half of the compounds with a filed dose
Pf growth 48h: inhibits P. falciparum growth in the first generation, 48 h; 5.9% of 310,000 active; AID 504832; Potency, µM (highest dose often 28.7 µM), usual class: inhibitors; P. falciparum luciferase growth in erythrocytes, 48 h
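Luciferase-expressing P. falciparum in infected erythrocytes (2% hematocrit, 0.1% parasitemia final) in RPMI 1640/0.5% Albumax were exposed to compound for 48 hours at 37 C, 5% CO2; growth read as luminescence.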
Shiga inhibitor: blocks Shiga toxin action in Vero cells; Vero cells, Shiga toxin protein synthesis inhibition reporter; inhibition, % at 38.7 µM; 9.2% of 290,000 active; in the data active = inhibition mostly above about 28%, no sharp cut-off; inactive = mostly below about 43%
AMA1-RON2 inh: inhibitors of Plasmodium falciparum AMA1-RON2 interaction; AlphaScreen AMA1-biotinylated RON2 peptide binding; Potency, µM (highest dose often 58.2 µM), usual class: inhibitors; 0.2% of 360,000 active; AID 720542; note: nearly all actives have a fitted effect of over 45% in size
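AMA1 (3D7) with his tag at 25 nM final met compounds first, then biotinylated RON2 peptide at 25 nM; detection used donor plus acceptor beads, 10 µg/mL apiece, read by AlphaScreen after 30 min at room temperature.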
SARS PLP yeast: SARS-CoV PLP inhibition in yeast; 0.19% of 330,000 active; AID 485353; Potency, µM (titrated, usually from 32.9 µM), hits mostly activators; S. cerevisiae expressing SARS-CoV PLpro, growth rescue; calls by dose curve; note: nearly all actives have a fitted effect of over 55% in size
Pf growth 96h: inhibits malaria parasite growth, 96 h; P. falciparum luciferase reporter growth, 96 h; Potency, µM (top dose mostly 28.7 µM), usual class: inhibitors; 6.9% of 320,000 active
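Parasite growth measured via integrated firefly luciferase reporter in P. falciparum. Infected erythrocytes at 2% hematocrit, 0.05% parasitemia final were treated 96 hours at 37 C under 5% CO2, and luminescence was read.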
Each line names hits and unclear results; the compound was inactive in the other large screens. Unless noted, calls come from the whole dose curve; as a rule, active = well fitted curve in the direction sought with a large enough effect; inconclusive = small, poorly fitted or top-dose-only effect, or another doubt; inactive = no such curve, though single readings can be large; an effect the other way counts as inactive or inconclusive.

Nc1nc(CSCCO)nc(Nc2ccc(F)cc2)n1	CHX counter 25
CC(C)C1(CCNC(=O)c2cccs2)CCOC(C)(C)C1 (stereo not drawn)	Pf growth 48h inconclusive, Pf growth 96h inconclusive
CC(=O)N1c2ccc(S(=O)(=O)N3CCC(C(=O)NCc4ccccc4Cl)CC3)cc2CC1C (stereo not drawn)	Pf growth 48h inconclusive, Pf growth 96h 9.3µM
Cc1c(CC(=O)N2C[C@H]3C[C@@H](C2)c2cccc(=O)n2C3)c(=O)oc2c(C)c(O)ccc12	none
CC1CN(N=Cc2ccc([N+](=O)[O-])o2)C(=N)O1 (stereo not drawn)	none (no result: CHX counter, Pf growth 48h, Shiga inhibitor, SARS PLP yeast, Pf growth 96h)
CCCCN(CC)CCCNC(=S)Nc1ccc2nc(N3CCN(CC)CC3)cc(C)c2c1	Pf growth 48h 2.9µM
COc1ccc(CCNC(=O)c2cccc(S(=O)(=O)N3CCc4ccccc4C3)c2)cc1	Pf growth 48h 9.28µM, Pf growth 96h inconclusive (no result: CHX counter, Shiga inhibitor)
COc1cc(-c2nc3cnccn3c2Nc2ccc(C)cc2)ccc1O	Pf growth 48h inconclusive (no result: Pf growth 96h)
O=[N+]([O-])c1cccc2ccc(/C=C/c3ccc(Cl)cc3)nc12	CHX counter 45, Shiga inhibitor 137, AMA1-RON2 inh inconclusive, Pf growth 96h inconclusive
COc1ccc(C(c2nnnn2Cc2ccccc2)N2CCN(C(=O)c3ccco3)CC2)cc1OC (stereo not drawn)	Pf growth 48h inconclusive, Pf growth 96h 3.7µM
O=C1CC(c2ccccc2)CC(O)=C1C=Nc1ccccc1Cl (stereo not drawn)	Pf growth 96h inconclusive
CN1/C(=C\C(=O)COC(=O)c2ccco2)C(C)(C)c2ccccc21	none
CC(=O)Nc1ccc(S(=O)(=O)Nc2ccccc2C(=O)NCc2cccnc2)cc1	none
CC(=O)c1ccc(NS(=O)(=O)c2ccccc2)cc1	Pf growth 96h inconclusive
O=C(c1ccccn1)N1CCCC(N2CCN(c3cccc(C(F)(F)F)c3)CC2)C1 (stereo not drawn)	CHX counter 20, Pf growth 48h inconclusive, Shiga inhibitor 41
CC1CC(C)(C)NC(=S)N1CCC(=O)N1CCc2ccccc21 (stereo not drawn)	Pf growth 48h inconclusive, Pf growth 96h inconclusive
COc1ccccc1CNS(=O)(=O)c1ccc(-n2cccn2)cc1	Pf growth 96h inconclusive
CC(c1ccccc1)N(CCC(c1ccccc1)C1CCOC(C)(C)C1)C(=O)c1ccco1 (stereo not drawn)	Pf growth 48h 12µM
Cc1ccc(C2(C)NC(=O)N(CC(=O)N3CCN(C(=O)c4cccs4)CC3)C2=O)cc1 (stereo not drawn)	none (no result: CHX counter, Shiga inhibitor)
CCCCOC(=O)c1ccc(NC(=O)C(=O)NCCN(C)C)cc1	none
Cc1ccc(C2(c3ccc(C)cc3)CC2C(=O)Nc2ccc([N+](=O)[O-])cc2O)cc1 (stereo not drawn)	Pf growth 48h 0.828µM, AMA1-RON2 inh inconclusive, Pf growth 96h 0.657µM
COc1ccc(C(=O)Oc2c(CN3CCOCC3)cc(Cl)c3cccnc23)cc1	Pf growth 48h 14.7µM (no result: Pf growth 96h)
CC1CCc2c(nc3nc[nH]n3c2=O)C1 (stereo not drawn)	Pf growth 96h 1.2µM (no result: Pf growth 48h)
CCn1c(SCC(=O)c2ccccc2)nnc1-c1cccnc1	CHX counter 44
CC(C)(C)c1nnc(NC(=O)COc2ccc3c(c2)OCO3)s1	Pf growth 96h inconclusive (no result: CHX counter, Shiga inhibitor)
Cc1ccccc1NC(=O)Cc1nc(CSc2nnc(-c3ccc4c(c3)OCO4)o2)cs1	SARS PLP yeast inconclusive
c1ccc(C[n+]2ccc3ccccc3c2)cc1	none (no result: CHX counter, Pf growth 48h, Shiga inhibitor, SARS PLP yeast, Pf growth 96h)
O=C(NC1CCCCCCC1)c1ccc(CNc2c(N3CCOCC3)c(=O)c2=O)cc1	Pf growth 48h inconclusive, Pf growth 96h inconclusive
CNC(=S)NNC(=O)c1ccc(C(C)(C)C)cc1	CHX counter 17, Pf growth 48h inconclusive
COc1cc(-c2nc3cnccn3c2Nc2ccccc2)ccc1O	Pf growth 48h inconclusive, Pf growth 96h 5.2µM
NC(=O)COC(=O)c1ccc(C(=O)C(=O)c2ccccc2)cc1	none
Cc1cccc(-c2nsc(SCC(=O)N3CCCC3)n2)c1	CHX counter 36, Shiga inhibitor 117
COc1ccc(C(CNC(=O)C(C)Oc2ccc(Br)cc2)N2CCCCC2)cc1 (stereo not drawn)	Pf growth 48h 13.1µM, Pf growth 96h inconclusive (no result: CHX counter, Shiga inhibitor)
Cc1ccc2nc(-c3ccccc3)cc(C(=O)N3CCN(c4ccccc4O)CC3)c2c1	Pf growth 48h 10µM, Pf growth 96h inconclusive (no result: CHX counter, Shiga inhibitor)
COc1ccc(C(=O)Nc2nc3ccc(S(C)(=O)=O)cc3s2)cc1	none
CCOc1ccc(-c2onc(C(F)(F)F)c2-c2cscn2)c(O)c1	Pf growth 48h 4.7µM (no result: Pf growth 96h)
COCCNC(=O)CN1C(=O)COc2ccc(S(=O)(=O)N3CCCCCC3)cc21	none
Cc1nn(CC(=O)Nc2ccc(S(N)(=O)=O)cc2)c(=O)c2ccccc12	none
CC(=O)c1cccc(NC(=O)CCC2CCCC2)c1	CHX counter 25
CCn1c(SCC(=O)c2ccc(Cl)cc2)nnc1-c1ccoc1C	CHX counter 33, Pf growth 48h inconclusive, Shiga inhibitor 17, SARS PLP yeast inconclusive, Pf growth 96h 15µM
CN(C)c1ccc(C(=O)OCC(=O)NC2CCCCCC2)cc1	none
CSc1ncc(Cl)c(C(=O)C(C#N)c2nc3c(C)cc(C)cc3c(=O)[nH]2)n1 (stereo not drawn)	Pf growth 96h inconclusive
CC(=O)c1ccc(NC(=O)C(C)n2nc(-c3ccccc3)c3cc(Cl)ccc32)cc1 (stereo not drawn)	Pf growth 48h inconclusive, Pf growth 96h 1.2µM
COc1ccccc1C(=O)Nc1ccc2c(C)cc(=O)oc2c1	CHX counter 35, Shiga inhibitor 107
O=C(NCc1ccccn1)c1cc(-c2ccc(-c3ccccc3)cc2)nc2ccccc12	CHX counter 19.9, Pf growth 48h inconclusive, Shiga inhibitor 128.3, Pf growth 96h inconclusive
CC(C)CCN1C(=O)CSCC1(C)C(=O)Nc1ccc2c(c1)OCCO2 (stereo not drawn)	none (no result: CHX counter, Pf growth 48h, Shiga inhibitor, SARS PLP yeast, Pf growth 96h)
COC(=O)C1=C(C(=O)OC)[C@@H]2Nc3ccccc3[C@@]23C[C@@H](C(=O)OC)N(C(=O)c2cccs2)C3=N1	none (no result: CHX counter, Pf growth 48h, Shiga inhibitor, SARS PLP yeast, Pf growth 96h)
O=C(OCCCOC(=O)c1ccc([N+](=O)[O-])o1)c1ccc([N+](=O)[O-])o1	Pf growth 48h 13µM (no result: CHX counter, Shiga inhibitor, SARS PLP yeast)
Cc1cc(C)c(S(=O)(=O)N2CCN(c3ccc([N+](=O)[O-])c(NCc4ccco4)c3)CC2)c(C)c1	Pf growth 48h inconclusive, Pf growth 96h 3.7µM
O=C(Cc1cccc2ccccc12)Nc1c(F)cccc1F	CHX counter 18.1, Shiga inhibitor 58.3
Cc1cc(C)n2nc(C(=O)Nc3cccc(S(=O)(=O)N(C)c4ccccc4)c3)nc2n1	Pf growth 48h inconclusive, Pf growth 96h inconclusive
Clc1cccc2sc(N3CCCC3)nc12	CHX counter 20, Shiga inhibitor active
COC(=O)c1cc2c(ccn2-c2ccc(F)cc2)n1CC(=O)N1CCN(C(=O)c2ccco2)CC1	Pf growth 48h inconclusive
CCC(C)(C)NC(=O)C(c1ccccc1F)N(Cc1ccco1)C(=O)Cn1nnc2ccccc21 (stereo not drawn)	Pf growth 48h inconclusive, Pf growth 96h inconclusive
CC(=O)[C@]1(O)Cc2c(O)c3c(c(O)c2[C@@H](O[C@H]2C[C@H](N)[C@H](O)[C@H](C)O2)C1)C(=O)c1c(O)cccc1C3=O	Pf growth 48h 2.4µM, Pf growth 96h 1.5µM (no result: AMA1-RON2 inh, SARS PLP yeast)
S=c1[nH]nc(-c2cc3c(s2)-c2ccccc2CC3)o1	CHX counter 30.1, Shiga inhibitor 56.3
O=C(NCCCN1CCN(c2ccccc2F)CC1)Nc1ccccc1[N+](=O)[O-]	none
COc1cccc(CN(CC(=O)NCc2ccccc2)C(=O)c2csnn2)c1	none
COc1ccc(/C(C)=N/N=C2/NC(=O)CC(C(=O)O)S2)cc1F (stereo not drawn)	none
COc1cc(Nc2ccc(S(N)(=O)=O)cc2)c([N+](=O)[O-])nc1[N+](=O)[O-]	none (no result: Shiga inhibitor)
